Laboratory results taken from PubChem BioAssay (EPA / NIEHS).
“And” between values parts separate entries of the source, which are not always exact repeats. Identical values can stand only once. More than one record can exist for a structure, and the calls need not agree. The source made the active and inactive calls. How the source made its calls: active means hit-call score of the fitted dose curve at least 0.9, where 1 is the maximum; inactive means score below 0.9.

Tested on: not listed separately
Assay: ATG_PBREM_CIS: Attagene CIS-FACTORIAL HepG2 Assay for human Phenobarbital-responsive Enhancer Module (PBREM) (AID 2282955)
Conditions: HepG2 PBREM cis-reporter, Attagene multiplexed transcription; actives raise or lower the signal
Outline: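 Endogenous transcription factors in human liver HepG2 cells drive a PBREM cis-element reporter, whose transcript level after 24 h treatment is quantified by RT-PCR with capillary electrophoresis; activity fitted in both directions against DMSO.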

Compound	outcome	AC50
COC(=O)c1cccc(C)c1S(=O)(=O)NC(=O)Nc1nc(OCC(F)(F)F)nc(N(C)C)n1	inactive	
OB(O)O	inactive	
CCCCOCCOCCOCc1cc2c(cc1CCC)OCO2		8.08 µM (active)
CCCN(CCC)C(=O)SCC	inactive	
CCCOC(=O)NCCCN(C)C	inactive	
c1ccc(Nc2ccccc2)cc1	inactive	
CCOC(=O)COc1cc(-n2ncc(C(F)(F)F)c(C)c2=O)c(F)cc1Cl	inactive	

Molecular target: Paired box protein Pax-6 (Homo sapiens) (UniProt P26367)
Assay: ATG_Pax6_CIS: Attagene CIS-FACTORIAL HepG2 Assay for human Paired Box 6 (PAX6) (AID 2282956)
Conditions: HepG2 CIS-FACTORIAL PAX6 reporter transcription, RNA readout; actives raise or lower the signal
Outline: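 Transient MRTU transfection of HepG2 → compound exposure 24 h → TriZol RNA, oligo(dT) RT → PCR, 6-FAM primer extension, HpaI cut → capillary electrophoresis; activity fitted both directions against DMSO.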

Chain of Paired box protein Pax-6 (Homo sapiens) (P26367 whole entry, looked up): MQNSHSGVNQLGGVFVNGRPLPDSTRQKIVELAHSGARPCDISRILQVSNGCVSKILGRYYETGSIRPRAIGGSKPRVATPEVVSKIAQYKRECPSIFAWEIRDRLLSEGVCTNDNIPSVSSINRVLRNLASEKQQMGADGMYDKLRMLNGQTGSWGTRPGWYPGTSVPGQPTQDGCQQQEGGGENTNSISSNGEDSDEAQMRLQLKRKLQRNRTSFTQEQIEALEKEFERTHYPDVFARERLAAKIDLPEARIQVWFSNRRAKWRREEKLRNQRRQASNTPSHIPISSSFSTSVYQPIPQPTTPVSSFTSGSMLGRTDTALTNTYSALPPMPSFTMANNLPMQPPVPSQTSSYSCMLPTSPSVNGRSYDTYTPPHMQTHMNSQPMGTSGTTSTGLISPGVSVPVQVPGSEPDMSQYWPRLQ

Compound	outcome	AC50
CC1(C)C(C=C(Cl)Cl)C1C(=O)OCc1cccc(Oc2ccccc2)c1 (stereo not given)	inactive	
CCCOC(=O)c1ccc(C(=O)OCCC)nc1	inactive	
O=C(Nc1ccc([N+](=O)[O-])cc1Cl)c1cc(Cl)ccc1O	inactive	
COc1nc(C)nc(NC(=O)NS(=O)(=O)c2ccccc2OCCCl)n1	inactive	
N#CSCSc1nc2ccccc2s1	inactive	11.1 µM (active)
CCC(O)=C1C(=O)CC(C(=O)O)CC1=O (stereo not given)	inactive	
CSC(=O)c1cccc2nnsc12	inactive	
C[C@]12C[C@H](O)[C@H]3[C@@H](CCC4=CC(=O)CC[C@@]43C)[C@@H]1CC[C@@H]2C(=O)CO	inactive	
O=C(O)C1(C(=O)Nc2ccc(Cl)cc2Cl)CC1	inactive	
COC(=O)c1ccc(I)cc1S(=O)(=O)NC(=O)Nc1nc(C)nc(OC)n1	inactive	
CC(=O)S[C@@H]1CC2=CC(=O)CC[C@]2(C)[C@H]2CC[C@@]3(C)[C@@H](CC[C@@]34CCC(=O)O4)[C@H]12	inactive	
CCNc1nc(N)nc(Cl)n1	inactive	
CC(C)CCCCCCc1ccc(O)cc1	inactive	17.9 µM (active) and 20.8 µM (active) and 19.9 µM (active)
CCCCOC(=O)[C@@H](C)Oc1ccc(Oc2ccc(C(F)(F)F)cn2)cc1	inactive	
C#C[C@]1(O)CC[C@H]2[C@@H]3CCC4=CC(=O)CC[C@@H]4[C@H]3CC[C@@]21CC	inactive	
CCCCC(CC)COC(=O)c1ccccc1C(=O)O (stereo not given)	inactive	
CCOC(=O)[C@H](C)Oc1ccc(Oc2nc3ccc(Cl)cc3o2)cc1	inactive	
CC(=O)[C@H]1CC[C@H]2[C@@H]3CCC4=CC(=O)CC[C@]4(C)[C@H]3CC[C@]12C	inactive	24.6 µM (active)
CCCCOC(=O)C(C)Oc1ccc(Oc2ccc(C(F)(F)F)cn2)cc1 (stereo not given)	inactive	
CCCCC(CC)CN1C(=O)C2C3C=CC(C3)C2C1=O (stereo not given)	inactive	
CCOC(=O)C(C)Oc1ccc(Oc2nc3ccc(Cl)cc3o2)cc1 (stereo not given)	inactive	
CCN(CC)C(=O)c1cccc(C)c1	inactive	
COC(=O)c1cccc(C)c1S(=O)(=O)NC(=O)Nc1nc(OCC(F)(F)F)nc(N(C)C)n1	inactive	
OB(O)O	inactive	
CCCCOCCOCCOCc1cc2c(cc1CCC)OCO2	inactive	
CCCN(CCC)C(=O)SCC	inactive	
CCCOC(=O)NCCCN(C)C	inactive	
c1ccc(Nc2ccccc2)cc1	inactive	
CCOC(=O)COc1cc(-n2ncc(C(F)(F)F)c(C)c2=O)c(F)cc1Cl	inactive	
CCCCCOC(=O)COc1cc(N2C(=O)C3=C(CCCC3)C2=O)c(F)cc1Cl	inactive	
